This note sets out measurements from PubChem BioAssay.

One assay concerns the target Albumin (Bos taurus) (UniProt P02769). Kind of assay: compounds binding labelled BSA control protein – biochemical, small-molecule microarray, Alexa647 label, 635/667 nm fluorescence, artefact control for SMM control protein annotation, profiling panel (AID 1118).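 Further: score merges 667 nm emission intensity and signal-to-noise per printed compound spot.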 As to conditions: BSA-A647 binding, fluorescence 635 nm, higher = more signal.
The nature of assay [1]: probe aXIP binding to arrayed compounds – biochemical, NeuroSMM set, 635/667 nm fluorescence, primary screen (AID 1119).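 Further: probe is the protein aXip251-270 applied at 1 µg/mL to compound-printed slides; binding of probe to printed compounds measured as 667 nm fluorescence plus signal to noise.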 As to conditions: small-molecule microarray, higher = more signal, called active from +8 up or from −8 down.
Assay [2] in a line: probe aNOTCH3 binding on compound microarray – biochemical, small-molecule microarray, 635/667 nm fluorescence, primary screen (AID 1120).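 Further: probe is a biotin-tagged antibody raised against NOTCH3 rather than NOTCH3 protein; score merges spot fluorescence near 667 nm with spot signal to noise.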 As to conditions: higher = more signal.
Assay [3] is described as follows: probe aNOTCH2 binding on compound microarray – biochemical, small-molecule microarray, 635/667 nm fluorescence, primary screen (AID 1121).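 Further: score merges feature fluorescence read at 667 nm with its signal to noise.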 The note with it: higher = more signal.
Assay [4] concerns the target Carbonic anhydrase 2 (Homo sapiens) (UniProt P00918). The experiment in a line: compounds binding carbonic anhydrase 2 – biochemical, small-molecule microarray, Alexa647-labelled CAII, profiling panel (AID 1122). The note with it: CAII-A647 binding fluorescence, higher = more signal.
Assay [5] in a line: COS7 lysate on small-molecule microarray, probe aHis, 635 nm (AID 1123).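 Further: z-score combines 667nm fluorescence intensity with signal-to-noise per printed compound spot.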 The note with it: COS7 cell lysate, fluorescence, higher = more signal.
Assay [6] in a line: probe aLAP1 signal on lysate-treated microarray – cell lysate, small-molecule microarray, COS7 lysate, primary screen (AID 1124).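 Further: lysate comes from COS7 cells expressing LAP1 and is applied at 0.3 µg/mL; score merges spot fluorescence near 667 nm with signal-to-noise over triplicate slides.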 The note with it: probe aLAP1, fluorescence, higher = more signal.
The subject of the next assay is Sam68 (KHDRBS1). The experiment in a line: compounds binding KHDRBS1 protein – biochemical, small-molecule microarray, 635 nm fluorescence, primary screen (AID 1125).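 Further: score merges 667 nm channel intensity with signal to noise over triplicate slides.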 The note with it: higher = more signal.
Assay [7] has as its system Chordin-like protein 2 (CHRDL2). The experiment in a line: compounds binding chordin-like 2 – biochemical, small-molecule microarray, 635 nm fluorescence, primary screen (AID 1126).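 Further: printed compound slides probed with Chrdl2 protein at 4 µg/mL for 1 h at 4 C; score merges 667 nm emission intensity with signal to noise over three replicate slides.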 The note with it: fluorescence 635 nm, higher = more signal.
In assay [8] the target is Concanavalin-A (Canavalia ensiformis) (UniProt P02866). Kind of assay: compounds binding concanavalin A lectin – biochemical, small-molecule microarray, Alexa647 label, 635 nm, artefact control for SMM control protein annotation, primary screen (AID 1127).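 Further: z combines 667 nm emission intensity with signal-to-noise across three replicate slides.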 As to conditions: ConA-A647 binding fluorescence, higher = more signal.

Calls of active or inactive are those of the source.

Albumin (Bos taurus), sequence (P02769 whole entry, looked up): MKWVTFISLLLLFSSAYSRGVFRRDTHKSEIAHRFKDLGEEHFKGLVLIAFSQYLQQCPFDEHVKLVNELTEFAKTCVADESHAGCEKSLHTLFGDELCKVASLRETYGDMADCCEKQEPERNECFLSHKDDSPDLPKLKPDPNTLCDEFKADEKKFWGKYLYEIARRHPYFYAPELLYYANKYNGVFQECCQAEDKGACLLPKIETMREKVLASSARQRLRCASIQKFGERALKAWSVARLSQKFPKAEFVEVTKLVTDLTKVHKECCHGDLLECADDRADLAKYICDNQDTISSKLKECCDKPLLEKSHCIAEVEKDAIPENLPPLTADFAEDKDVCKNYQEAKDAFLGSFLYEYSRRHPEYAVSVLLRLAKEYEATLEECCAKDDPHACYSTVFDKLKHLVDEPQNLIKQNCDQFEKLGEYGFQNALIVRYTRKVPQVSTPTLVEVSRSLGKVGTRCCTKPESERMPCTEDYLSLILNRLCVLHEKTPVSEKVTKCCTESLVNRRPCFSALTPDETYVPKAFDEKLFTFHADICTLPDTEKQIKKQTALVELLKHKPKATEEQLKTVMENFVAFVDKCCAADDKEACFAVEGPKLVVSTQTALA
Concanavalin-A (Canavalia ensiformis), sequence (P02866 whole entry, looked up): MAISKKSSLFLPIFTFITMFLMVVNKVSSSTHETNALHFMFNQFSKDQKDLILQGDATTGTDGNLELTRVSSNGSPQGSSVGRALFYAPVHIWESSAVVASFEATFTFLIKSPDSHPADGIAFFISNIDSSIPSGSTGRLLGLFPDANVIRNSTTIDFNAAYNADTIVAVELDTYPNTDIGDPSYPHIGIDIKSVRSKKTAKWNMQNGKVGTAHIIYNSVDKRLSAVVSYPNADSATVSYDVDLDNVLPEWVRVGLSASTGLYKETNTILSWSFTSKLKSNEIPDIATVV

For `CCCNC(=O)OC[C@H]1O[C@H](CCON=CC[C@@H]2C=C[C@H](OC(C)=O)[C@@H](COC(C)=O)O2)C=C[C@@H]1Oc1ccc(OC)cc1`, the composite z-score was 0.619 with Albumin (Bos taurus); 0.0131 in [2]; -0.14 in assay [3]; -0.0893 in [4]; 0.0884 in [5]; 0.394 in [6]. In addition, the composite z-score amounted to 0.911 in the assay with Sam68 (KHDRBS1), 0.593 in [7] and 0.0162 in assay [8]. For the same compound, in assay [1], the composite Z-score was -0.263 (inactive).
Regarding `CCCC[C@@H]1C[C@H]1[C@@H](NS(=O)(=O)c1cccc2cccnc12)c1ccc(-c2ccccc2)cc1`, the composite z-score in the assay with Albumin (Bos taurus) was 0.41; in assay [2], 0.106; in assay [3] it was -0.0817; in [4], 0.529; in assay [5], 0.92; in assay [6], -0.222. For the same compound, the composite z-score in the assay on Sam68 (KHDRBS1) is -0.0217; in [7], -1; in [8], 0.119. For the same compound, the composite Z-score in assay [1] was -0.325 (inactive).
Regarding `CC1CC/C=C\[C@H]2OC34C=CCN(C(C)C)C(=O)[C@H]3N(CCCO)C(=O)[C@@H]4C2C(=O)O1` (stereo not given in full), the composite z-score with Albumin (Bos taurus) is 0.468; in assay [2], -0.0018; in assay [3] it was -0.0621; in assay [4], 0.9; in assay [5], 0.702; in [6] it was 0.962. Further, the results for the composite z-score (in the assay with Sam68 (KHDRBS1); in [7]; in assay [8]) were -0.499, -0.951 and -1.74, respectively. Moreover, in assay [1], the composite Z-score was -1.03 (inactive).
Regarding `CO[C@@H]1COC(=O)CC=C[C@@H](C)[C@H](OC)COC(=O)[C@H](COCc2ccccc2)NC(=O)CC=C[C@H]1C`, the composite z-score with Albumin (Bos taurus) was -1.39; in assay [2], -0.0584; in [3], -0.197; in assay [4] it was -0.654; in [5] it was -0.925; in [6], -0.23. In addition, the values for the composite z-score (in the assay with Sam68 (KHDRBS1); in assay [7]; in assay [8]) were -0.978, 1.22 and -3.99, respectively. In addition, in assay [1], the composite Z-score is 0.0898 (inactive).
As for `COc1ccc(O[C@H]2C=C[C@@H](c3ccccc3)O[C@@H]2COC(=O)N2CCCCC2)cc1`, the composite z-score is -0.725 with Albumin (Bos taurus); -0.131 in assay [2]; -0.111 in assay [3]; -0.29 in [4]; -0.482 in assay [5]; 0.0033 in assay [6]. The composite z-score with Sam68 (KHDRBS1) is -0.907; in [7], 0.387; in assay [8], -0.578. In addition, in [1], the composite Z-score was 0.0229 (inactive).
With `CC(CCN1CCCCc2nc(C)c(C)cc21)=NOC(C)CN1CCCCc2nc(C)c(C)cc21` (stereo not given), the composite z-score was 0.845 with Albumin (Bos taurus); 0.284 in [2]; -0.0131 in assay [3]; 0.503 in [4]; 1.12 in [5]; 0.858 in assay [6]. In addition, the composite z-score in the assay on Sam68 (KHDRBS1) is 1.3; in assay [7], 1.25; in assay [8], 0.898. In addition, the composite Z-score in assay [1] is 0.833 (inactive).
Regarding `CO[C@@H]1COC(=O)CC=C[C@@H](C)[C@@H]2C=C[C@H](O)[C@@H](COC(=O)[C@H](C)NC(=O)CC=C[C@H]1C)O2`, the composite z-score in the assay with Albumin (Bos taurus) is -0.107; in assay [2], -0.0328; in [3], -0.164; in [4], -0.455; in assay [5], -1; in assay [6], 1.27. In addition, the composite z-score with Sam68 (KHDRBS1) was 0.249; in [7], 1.54; in [8], -0.016. Moreover, the composite Z-score in assay [1] was 0.581 (inactive).
With `CC(C)CON=C1[C@H]2CCn3c(=O)n(-c4ccccc4)c(=O)n3[C@H]2[C@H](O)[C@@H]2O[C@H]12`, the composite z-score with Albumin (Bos taurus) was 0.348; in assay [2], -0.0193; in [3], 0.0145; in assay [4] it was -0.0152; in assay [5], -0.497; in assay [6] it was -0.544. The composite z-score in the assay on Sam68 (KHDRBS1) is -0.589; in assay [7], 0.762; in [8], 0.0834. Further, the composite Z-score in assay [1] is 0.131 (inactive).
As to `COC(=O)CC=C[C@@H](C)[C@@H](C=NO[C@@H](C)c1cc(-c2c(C)cc(C)cc2C)no1)OC`, the composite z-score was -0.387 in the assay with Albumin (Bos taurus); -0.161 in [2]; -0.156 in assay [3]; -0.604 in assay [4]; -0.556 in assay [5]; -0.52 in [6]. For the same compound, the values for the composite z-score (in the assay on Sam68 (KHDRBS1); in assay [7]; in [8]) were -1.32, -1.36 and -0.627, respectively. Moreover, the composite Z-score in assay [1] is -0.483 (inactive).
Consider `CC(C)N1CC=CC23O[C@@H]4C=CCCOC(=O)C4[C@H]2C(=O)N(CCCCCCO)[C@@H]3C1=O` (stereo not given in full), for which the composite z-score with Albumin (Bos taurus) was -0.176; in [2], -0.193; in [3], 0.109; in assay [4] it was 0.439; in assay [5], -0.425; in assay [6], 0.753. Besides, the values for the composite z-score (in the assay with Sam68 (KHDRBS1); in assay [7]; in assay [8]) were -0.952, -1.71 and -0.428, respectively. Further, the composite Z-score in [1] was 0.0157 (inactive).
`COc1ccc(O[C@H]2C=C[C@@H](c3ccccc3)O[C@@H]2COC(=O)CCC(C)=NOC(C)CN2CCCCc3nc(C)c(C)cc32)cc1` (stereo not given in full): the composite z-score in the assay with Albumin (Bos taurus) is -0.485; in assay [2], -0.0918; in assay [3], -0.179; in [4], 0.456; in assay [5], 0.121; in assay [6], -0.312. Also, the composite z-score in the assay with Sam68 (KHDRBS1) is -0.433; in assay [7], -0.101; in assay [8], -0.929. Moreover, the composite Z-score in [1] is 0.105 (inactive).
`C=C(COC)/C(=C/C[C@H](OC(=O)c1ccncc1)c1ccc(CO)o1)c1cc(C(=O)OC)ccc1OC`: the composite z-score in the assay with Albumin (Bos taurus) was 0.439; in assay [2], 0.0222; in assay [3] it was -0.0255; in assay [4] it was 0.554; in [5], 1.17; in assay [6] it was 0.347. Also, the composite z-score in the assay with Sam68 (KHDRBS1) came out at 1.15; in [7], 0.79; in assay [8], 0.889. Moreover, the composite Z-score in [1] is 0.515 (inactive).
Turning to `CCCNC(=O)OC[C@H]1O[C@H](CCON=C[C@@H](OC)[C@H](C)C=CCC(=O)OC)C=C[C@@H]1Oc1ccc(OC)cc1`, the composite z-score was -1.05 in the assay with Albumin (Bos taurus); 0.142 in [2]; -0.192 in assay [3]; 0.0769 in assay [4]; 0.438 in assay [5]; 0.325 in [6]. Further, the composite z-score in the assay on Sam68 (KHDRBS1) was 0.693; in assay [7] it was 1.16; in assay [8], -1.26. In addition, the composite Z-score in assay [1] was -0.431 (inactive).
In the case of `COc1ccc(O[C@@H]2[C@H](O)CO[C@H]2C=CC#Cc2ccccc2)cc1`, the composite z-score was -0.0002 in the assay with Albumin (Bos taurus); -0.166 in assay [2]; -0.171 in assay [3]; 0.177 in assay [4]; 0.297 in assay [5]; 0.0594 in assay [6]. Moreover, the composite z-score in the assay with Sam68 (KHDRBS1) is -0.016; in assay [7], 0.229; in assay [8] it was -0.301. Further, in assay [1], the composite Z-score is 0.497 (inactive).
Regarding `CCc1cc2c(nc1CC)CCN(CCC(C)=NOC[C@@H](O)[C@H]1O[C@@H]3OC(C)(C)O[C@@H]3[C@H]1O)C2`, the composite z-score is 0.424 with Albumin (Bos taurus); -0.0111 in assay [2]; -0.0891 in assay [3]; 0.213 in assay [4]; 0.421 in assay [5]; -0.0959 in [6]. Besides, the composite z-score in the assay with Sam68 (KHDRBS1) turned out to be 0.398; in [7], 0.382; in assay [8], 0.971. The composite Z-score in [1] is 0.386 (inactive).
For the compound `C=CC[C@@H]1C=C[C@H](ON=C2c3cc(OC)ccc3O[C@H](c3cccc(OC)c3)[C@H]2O)[C@@H](CO)O1`, the composite z-score is 0.764 with Albumin (Bos taurus); -0.253 in assay [2]; -0.0956 in assay [3]; 0.427 in assay [4]; 0.425 in assay [5]; 0.266 in assay [6]. For the same compound, the results for the composite z-score (in the assay on Sam68 (KHDRBS1); in assay [7]; in assay [8]) were -0.194, 0.105 and -0.302, respectively. The composite Z-score in assay [1] was 0.196 (inactive).
Turning to `C=CC[C@]1(C(=O)NCc2ccccc2)N=C(c2ccc(OCCCO)cc2)O[C@H]1c1ccccc1`, the composite z-score in the assay with Albumin (Bos taurus) is 0.866; in assay [2], 0.0488; in assay [3], -0.123; in assay [4], 0.69; in assay [5], 2.65; in assay [6], 0.308. Besides, the results for the composite z-score (with Sam68 (KHDRBS1); in [7]; in assay [8]) were 1.28, -0.911 and 0.691, respectively. In assay [1], the composite Z-score was -0.275 (inactive).
